Test results from PubChem BioAssay (NCI).
Compounds without any hit were thinned out: in the full panel of roughly 83,000, 20% have a hit.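 96-well plates, one dose, 48 hours. Percent growth reported; active if below 10.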 A number with no mark means an inactive call. The source made the active and inactive calls.

How the values were obtained:
Experiment in all cases: NCI-60 one-dose screen, 48 h (100 = growth as untreated, 0 = no growth, -100 = all killed)
Conditions in all cases: 10 µM unless noted
NCI-H23 lung = tested on: NCI-H23 lung
NCI-H226 lung = tested on: NCI-H226 lung
NCI-H322M lung = tested on: NCI-H322M lung
NCI-H460 lung = tested on: NCI-H460 lung
HOP-92 NSCLC = tested on: HOP-92 NSCLC
NCI-H522 lung = tested on: NCI-H522 lung
A549/ATCC NSCLC = tested on: A549/ATCC NSCLC
786-0 renal = tested on: 786-0 renal
COLO 205 colon = tested on: COLO 205 colon
HOP-62 NSCLC = tested on: HOP-62 NSCLC

| SMILES | growth (NCI-H23 lung) | growth (NCI-H226 lung) | growth (NCI-H322M lung) | growth (NCI-H460 lung) | growth (HOP-92 NSCLC) | growth (NCI-H522 lung) | growth (A549/ATCC NSCLC) | growth (786-0 renal) | growth (COLO 205 colon) | growth (HOP-62 NSCLC) |
| --- | --- | --- | --- | --- | --- | --- | --- | --- | --- | --- |
| CSc1nc(-c2ccc(F)cc2)c(C#N)c(N2CCOCC2)n1 | 101% | 80% | 92.6% | 102% | 73.9% | 90.1% | 88.6% | 93.7% | 106% | – |
| Nc1c(C(=O)Nc2ccccc2Cl)sc2nc3c(cc12)CN(Cc1ccccc1)CC3 | 103% | 91.5% | 92.4% | 93.4% | 109% | 88.2% | 112% | 99% | 95.5% | – |
| CCOC(=O)c1cnn(-c2nc(-c3ccc(F)cc3)c(C#N)c(N3CCOCC3)n2)c1N | 103% | 92.1% | – | 100% | 98.7% | 90.6% | 93.9% | 82.5% | 107% | 111% |
| Cc1ccc(-c2nc(C#N)c(S(=O)(=O)N(C)CCO)o2)cc1 | 80.3% | 124% | 93.3% | 89.3% | 88.9% | 17.5% | 99% | 79.6% | 44.3% | – |
| O=C1CC(c2ccc(O)c(O)c2)Oc2cc(O)c([C@@H]3O[C@H](CO)[C@@H](O)[C@H](O)[C@H]3O)c(O)c21 (stereo not given in full) | 106% | 98.9% | 113% | 99.1% | 113% | 100% | 94.8% | 99.5% | 108% | – |
| COc1ccc(-n2cc(-c3ccc(Cl)c(Cl)c3)[nH]c2=O)cc1OC | 94.8% | 97.5% | 75.9% | 107% | 75% | 85.2% | 89.6% | 59.5% | 109% | – |
| C#C[C@@]1(O)[C@@H](CO)O[C@@H](n2cnc3c(-c4ccccc4)ncnc32)[C@@H]1O | 101% | 104% | 104% | 112% | 105% | 94.8% | 94.1% | 98.8% | 109% | – |
| O=C1Nc2ccc(Br)cc2/C1=N\N=C/c1cn(Cc2ccccc2)c2ccccc12 | 94.4% | 80.5% | 84% | 51.9% | 106% | 83.9% | 91% | 103% | 114% | – |
| C=C(C)[C@@H]1CC[C@]2(C(=O)OCCOCCOCC[P+](c3ccccc3)(c3ccccc3)c3ccccc3)CC[C@]3(C)[C@H](CC[C@@H]4[C@@]5(C)CC[C@H](OC(C)=O)C(C)(C)[C@@H]5CC[C@]43C)[C@@H]12 | -84.6% (active) | -85.3% (active) | -93.8% (active) | -80.5% (active) | -87.3% (active) | -75.2% (active) | -88.3% (active) | -91.6% (active) | -75.7% (active) | – |
| O=C(Nc1nc(-c2ccccc2)cs1)c1cc(-c2ccc(Br)cc2)nc2ccccc12 | 51.6% | 46.3% | 81.5% | 31.3% | 6.1% (active) | 43.5% | 36.5% | 65.4% | 56.2% | – |
| Cc1ccc(C(=O)O)o1 | 100% | 104% | 105% | 108% | 89.9% | 87% | 93.1% | 97.1% | 107% | – |
| COC1=CC=CC2(OC)C3(O)CCCc4cccc(c43)N3C(=O)COC132 (stereo not given) | 96.1% | 103% | 101% | 105% | 89.9% | 78.8% | 90.8% | 102% | 107% | – |
| Nc1n[nH]c2cccc(C#Cc3cccc(NC(=O)c4cc(N5CCOCC5)cc(C(F)(F)F)c4)c3)c12 | 45% | 43.9% | – | 47.3% | 34.1% | 53.2% | 69.5% | 57.7% | 18.2% | 48.2% |
| CCCCc1ccc(N=Nc2ccc(OCC[N+](C)(C)C)cc2)cc1 | 49.2% | 51.9% | 73.8% | 32.7% | 25.8% | 34.4% | 33.2% | 71.4% | -5.3% (active) | – |
| COC(=O)c1ccc2c(c1)NC(=O)[C@@H]1CCCN21 | 88.6% | 98.5% | 99.3% | 106% | 87.5% | 70% | 98.2% | 97.8% | 108% | – |
| O=C1c2ccccc2C(=O)c2c1oc1c2c(=O)[nH]c2ccccc21 | 66% | 78.5% | 89.3% | 68.3% | 71.4% | 54.8% | 97.2% | 102% | 109% | – |
| CCCn1c2cc(OCc3cn(-c4ccc(Br)cc4)nn3)ccc2c2ccnc(C)c21 | 81.7% | 25.6% | 71.5% | 36.2% | 60% | 76.1% | 53.7% | 36.7% | 42% | – |
| CC(=O)Oc1ccc(O)cc1 | 95.2% | 106% | 97.2% | 108% | 98.3% | 33.3% | 91.6% | 110% | 120% | – |
| Oc1c(CCl)cc(Cl)cc1Cc1cc(Cl)cc(Cc2cc(Cl)cc(CCl)c2O)c1O | 5.68% (active) | 32.4% | 4.12% (active) | 11.9% | -18.3% (active) | -10.9% (active) | 46.5% | 55.3% | 68.3% | – |
| C[C@@H]1C(=O)[C@@H]2C[C@@H](O)[C@@H](O)C[C@]2(C)[C@H]2CC[C@@]3(C)C(=C12)CC[C@@H]3[C@@](C)(O)[C@H](O)CCC(C)(C)O | 103% | 99.5% | 95.2% | – | 97.5% | 89% | 92.8% | 100% | 117% | – |
| COc1ccc(Sc2[nH]c(C(C)=O)c3ccccc23)cc1 | 82.6% | 69.8% | 76.7% | 20.4% | 65.8% | -7.2% (active) | 23% | 92.2% | -31.2% (active) | – |
| CCCCn1c2cc(OCc3cn(-c4ccc(Cl)cc4)nn3)ccc2c2ccnc(C)c21 | 32.4% | 52.3% | 56.6% | 21.5% | 36.9% | 24.2% | 42.1% | -10.3% (active) | 21.9% | – |
| Oc1ccccc1-c1nc2c3ccccc3c3ccccc3c2o1 | 85.5% | 85.8% | 92.4% | 69.6% | 83.8% | 99.3% | 90.9% | 99.2% | 85.7% | – |
| CCO/C=N/S(=O)(=O)c1cc2c(cc1Cl)NC=NS2(=O)=O | 103% | 98.7% | 111% | 106% | 92.2% | 99.4% | 89% | 100% | 108% | – |
| C=C1C(=O)O[C@H]2[C@H]1CC/C(COC(=O)CCC(=O)OC/C1=C/CC[C@@]3(C)O[C@H]3[C@H]3OC(=O)C(=C)[C@@H]3CC1)=C\CC[C@@]1(C)O[C@@H]21 | 58.5% | 84.3% | – | 93.9% | -1.85% (active) | -69.2% (active) | 88.7% | 40.7% | -55% (active) | 85.7% |
| CCOC(=O)NC(Cc1ccccc1)c1ccccc1 (stereo not given) | 98.4% | 98.8% | – | 111% | 87.4% | 87.1% | 99.1% | 96.6% | 105% | 99.6% |
| C[C@]12CC[C@@H]3c4ccc(O)cc4CC[C@H]3[C@@H]1C[C@H](O)C2 | 100% | 104% | – | 74.3% | 86.1% | 54.6% | 49.5% | 88.1% | 128% | 72.8% |
| O=C1CCC23OC(C(O)c4ccccc4N12)C1C(Br)=NOC13 (stereo not given) | 99.1% | 110% | – | 110% | 109% | 99.9% | 99.7% | 94.6% | 108% | 96.8% |
| O=c1c2ccccc2oc2ccc(OCCCCCN3CCCCCC3)cc12 | 72% | 91.4% | – | 78.9% | 94.1% | 69.9% | 71.9% | 78.5% | 43.6% | 92.5% |
